According to PubChem BioAssay (NCI):
About 83,000 compounds went through this panel and 20% of them were active in at least one assay; those are over-represented in the sample as a whole.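 Each cell line was grown in a 96-well plate and treated with one concentration of compound for 48 hours. Values below 10 were considered active.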 The source made the active and inactive calls.

Experiments:
Experiment in all cases: NCI-60 one-dose screen, 48 h (100 = growth as untreated, 0 = no growth, -100 = all killed)
Details in all cases: 10 µM
HCT-15 colon = system: HCT-15 colon
HT29 colon = system: HT29 colon
SNB-75 CNS = system: SNB-75 CNS
SNB-19 CNS = system: SNB-19 CNS
U251 CNS = system: U251 CNS
PC-3 prostate = system: PC-3 prostate
SK-MEL-5 melanoma = system: SK-MEL-5 melanoma
UACC-62 melanoma = system: UACC-62 melanoma
LOX IMVI melanoma = system: LOX IMVI melanoma
SK-MEL-28 melanoma = system: SK-MEL-28 melanoma
SK-MEL-2 melanoma = system: SK-MEL-2 melanoma
SN12C renal = system: SN12C renal
UO-31 renal = system: UO-31 renal
TK-10 renal = system: TK-10 renal
ACHN renal = system: ACHN renal
CAKI-1 renal = system: CAKI-1 renal
A498 renal = system: A498 renal
CCRF-CEM leukemia = system: CCRF-CEM leukemia
MOLT-4 leukemia = system: MOLT-4 leukemia

Measured: growth

CC(=O)c1c(O)cc2c3c1OC(C)(C)C1CCC(C)(CC31)O2 (stereo not given)
inactive: HCT-15 colon 97.5% | HT29 colon 90.6% | SNB-75 CNS 96% | SNB-19 CNS 98.7% | U251 CNS 102% | PC-3 prostate 88.8% | SK-MEL-5 melanoma 83.1% | UACC-62 melanoma 88.5% | LOX IMVI melanoma 97.9% | SK-MEL-28 melanoma 111% | SK-MEL-2 melanoma 99.2% | SN12C renal 99.6% | UO-31 renal 77.8% | TK-10 renal 110% | ACHN renal 95.1% | CAKI-1 renal 89.5% | A498 renal 76% | CCRF-CEM leukemia 106% | MOLT-4 leukemia 78.9%

O=C(C=P(c1ccccc1)(c1ccccc1)c1ccccc1)c1ccc(Br)cc1
active: MOLT-4 leukemia 0.436%
inactive: HCT-15 colon 95.2% | HT29 colon 79.1% | SNB-75 CNS 90.9% | SNB-19 CNS 98.6% | U251 CNS 97.1% | PC-3 prostate 41.7% | SK-MEL-5 melanoma 96.6% | UACC-62 melanoma 67.5% | LOX IMVI melanoma 73.4% | SK-MEL-28 melanoma 109% | SK-MEL-2 melanoma 94.3% | SN12C renal 96.5% | UO-31 renal 53.7% | TK-10 renal 95% | ACHN renal 78.7% | CAKI-1 renal 84.3% | A498 renal 64.3% | CCRF-CEM leukemia 55%

COc1ccc(/C=C2\CCC3C(CCCC34OCCO4)C2=O)cc1 (stereo not given)
inactive: HCT-15 colon 66.2% | HT29 colon 80.1% | SNB-75 CNS 105% | SNB-19 CNS 90.1% | U251 CNS 99.2% | PC-3 prostate 86.4% | SK-MEL-5 melanoma 87.3% | UACC-62 melanoma 81% | LOX IMVI melanoma 80.8% | SK-MEL-28 melanoma 95.1% | SK-MEL-2 melanoma 88.4% | SN12C renal 96.8% | UO-31 renal 80.5% | TK-10 renal 95.3% | ACHN renal 93.6% | CAKI-1 renal 80.2% | A498 renal 106% | CCRF-CEM leukemia 79.1% | MOLT-4 leukemia 78.2%

N#CCC1CCCC1
inactive: HCT-15 colon 99.7% | HT29 colon 105% | SNB-75 CNS 78.7% | SNB-19 CNS 98.8% | U251 CNS 97.4% | PC-3 prostate 87.9% | SK-MEL-5 melanoma 104% | UACC-62 melanoma 99.4% | LOX IMVI melanoma 97.2% | SK-MEL-28 melanoma 97.6% | SK-MEL-2 melanoma 120% | SN12C renal 94% | UO-31 renal 97% | TK-10 renal 104% | ACHN renal 98.1% | CAKI-1 renal 89.9% | A498 renal 91% | CCRF-CEM leukemia 92% | MOLT-4 leukemia 112%

O=C1/C(=C/c2ccc(O)cc2)Oc2ccc(Cl)cc21
inactive: HCT-15 colon 89.1% | HT29 colon 155% | SNB-75 CNS 82.8% | SNB-19 CNS 85.1% | U251 CNS 89.9% | PC-3 prostate 95.1% | SK-MEL-5 melanoma 74.8% | UACC-62 melanoma 82.5% | LOX IMVI melanoma 82.3% | SK-MEL-28 melanoma 142% | SK-MEL-2 melanoma 109% | SN12C renal 84.6% | UO-31 renal 38.5% | TK-10 renal 117% | ACHN renal 95.4% | CAKI-1 renal 77.1% | A498 renal 125% | CCRF-CEM leukemia 88.2% | MOLT-4 leukemia 81.1%

CCc1ccc(-c2nnc(COc3ccc(-c4nc5ccccc5[nH]4)cc3OC)o2)cc1
active: SNB-75 CNS -27.1% | ACHN renal -13.9%
inactive: HCT-15 colon 52.9% | HT29 colon 61.7% | SNB-19 CNS 84.3% | U251 CNS 23.3% | PC-3 prostate 54.9% | SK-MEL-5 melanoma 80.2% | UACC-62 melanoma 91% | LOX IMVI melanoma 24.5% | SK-MEL-28 melanoma 93.5% | SK-MEL-2 melanoma 96.7% | SN12C renal 21.7% | UO-31 renal 56.8% | TK-10 renal 16.7% | CAKI-1 renal 60.1% | A498 renal 88.8% | CCRF-CEM leukemia 61.8% | MOLT-4 leukemia 71.8%

COc1ccc(-c2nc(-c3nc4ccc(C)cc4[nH]3)c3ccccn23)cc1
inactive: HCT-15 colon 33.7% | HT29 colon 21.9% | SNB-75 CNS 66.6% | SNB-19 CNS 55.3% | U251 CNS 42.6% | PC-3 prostate 25.3% | SK-MEL-5 melanoma 39.9% | UACC-62 melanoma 47% | LOX IMVI melanoma 46% | SK-MEL-28 melanoma 84.6% | SK-MEL-2 melanoma 47% | SN12C renal 44.9% | UO-31 renal 14.4% | TK-10 renal 69.4% | ACHN renal 55.6% | CAKI-1 renal 46.9% | A498 renal 19.6% | CCRF-CEM leukemia 18.7% | MOLT-4 leukemia 40.4%

COc1ccc(-c2nnc(COc3ccc(NC(=O)Nc4cccc(C(F)(F)F)c4)cc3F)o2)cc1
inactive: HCT-15 colon 46.1% | HT29 colon 66.8% | SNB-75 CNS 79.6% | SNB-19 CNS 47.7% | U251 CNS 48.1% | PC-3 prostate 46.5% | SK-MEL-5 melanoma 78.8% | UACC-62 melanoma 17.1% | SK-MEL-28 melanoma 73.4% | SK-MEL-2 melanoma 36.8% | SN12C renal 48.7% | UO-31 renal 57.2% | TK-10 renal 75.3% | ACHN renal 27.3% | CAKI-1 renal 50.6% | A498 renal 27.3% | CCRF-CEM leukemia 47.7% | MOLT-4 leukemia 33.8%
active: LOX IMVI melanoma 8.23%

O=C(NCCCl)c1cc(Cl)cc(Cl)c1
inactive: HCT-15 colon 97.1% | HT29 colon 107% | SNB-75 CNS 76.8% | SNB-19 CNS 108% | U251 CNS 98.7% | PC-3 prostate 93.2% | SK-MEL-5 melanoma 101% | UACC-62 melanoma 94.9% | LOX IMVI melanoma 102% | SK-MEL-28 melanoma 103% | SK-MEL-2 melanoma 117% | SN12C renal 97% | UO-31 renal 84% | TK-10 renal 117% | ACHN renal 107% | CAKI-1 renal 96.8% | A498 renal 80.9% | CCRF-CEM leukemia 97.2% | MOLT-4 leukemia 105%

O=C(Nc1cccc(-c2nc3ccccc3[nH]2)c1)c1cccc(NC(=O)c2ccco2)c1
active: UACC-62 melanoma -71.7%
inactive: HCT-15 colon 50.9% | HT29 colon 27.6% | SNB-75 CNS 72.2% | SNB-19 CNS 89.4% | U251 CNS 61.8% | PC-3 prostate 68.5% | SK-MEL-5 melanoma 43.4% | LOX IMVI melanoma 41.8% | SK-MEL-28 melanoma 30.3% | SK-MEL-2 melanoma 101% | SN12C renal 79.1% | UO-31 renal 73.2% | TK-10 renal 91.6% | ACHN renal 86% | CAKI-1 renal 77.6% | A498 renal 83.6% | CCRF-CEM leukemia 68.3% | MOLT-4 leukemia 86.4%
